# Compound activity (PubChem)
# In the library only some 8% were active in any assay of this set; here they are far more common.
# KB-V1 cytotox = KB-V1 MDR subline cytotoxicity | Potency, µM (highest dose often 46.1 µM), actives largely listed as cytotoxic | AID 1347076 | 3.4% of 400,000 active | KB-V1 MDR cells viability, CellTiter-Glo, 72 h; also: % is scaled to controls: 0 for no effect and ±100 for the full control effect; nearly all actives have a fitted effect of over 60% in size
#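 KB-V1 cells (P-gp-expressing MDR subline of KB-3-1) in phenol-red-free DMEM with 10% FBS were exposed to library compounds over a concentration series for 72 h at 37 degrees C. Viability read by CellTiter-Glo luminescence; concentration-effect curves fitted after normalization.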
# MCF10A rerep = DNA re-replication induction in MCF 10a cells. MCF 10A DNA re-replication, Hoechst nuclear intensity, 48 h. Potency, µM (series often up to 46.1 µM), without a hit: at the highest dose activity, positive = re-replication, actives largely listed as activators. 2.9% of 350,000 active; also: % of control where 0% means no effect; nearly all actives have a fitted effect of over 50% in size
# SW480 rereplic = inducers of DNA re-replication in SW480 colon cancer cells. SW480 DNA re-replication, Hoechst DNA content imaging, 48 h. Potency, µM (series often up to 46.1 µM), for the others: top-dose re-replication activation, hits mostly activators. 1.8% of 340,000 active. AID 624297; also: % of control where 0% means no effect; nearly all actives have a fitted effect of over 55% in size
#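 DNA re-replication was detected as more nuclei of elevated Hoechst intensity after 48 hr exposure to compound (23 nL pinned per well of 250 cells).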
# HT1080-NT tox = kills 2HG-producing HT-1080-NT fibrosarcoma cells; HT-1080-NT fibrosarcoma viability, CellTiter-Glo ATP luminescence, 48 h; Potency, µM (series often up to 46.1 µM), for inactives: at the top dose activity, negative = less viability, most hits filed as cytotoxic; 1.6% of 360,000 active;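 also: NT is the 2HG producing partner of a matched IDH1 knockdown line; 0% = DMSO-treated cells and -100% = media-only wells without cells; nearly all actives have a fitted effect of over 55% in size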
#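 750 cells/well, RPMI + 5% FBS; 2 h settle, compound pin-transfer, 48 h at 37 degrees C. CellTiter-Glo 10 min RT, luminescence. Normalized to DMSO and media-only wells.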
# HT1080 IDH1KD tx = kills HT-1080 cells with IDH1 knockdown; HT-1080 IDH1 knockdown viability, ATP luminescence, 48 h; Potency, µM (titrated, usually from 46.1 µM), for inactives: at the highest dose activity, negative = toxicity, actives largely listed as cytotoxic; 2% of 360,000 active; AID 686971;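 also: 0% = DMSO wells and -100% = cell-free medium wells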
#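 Cytotoxicity counter-line: IDH1KD HT-1080, 48 h, CellTiter-Glo. Curves classed by r2, magnitude and activity.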
# KB-3-1 tox = KB-3-1 parental cell cytotoxicity | 1.4% of 400,000 active | Potency, µM (highest dose often 46.1 µM), usual class: cytotoxic | KB-3-1 viability, CellTiter-Glo ATP luminescence, 72 h; also: % is scaled to controls: 0 for no effect and ±100 for the full control effect; nearly all actives have a fitted effect of over 60% in size
#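 KB-3-1 parental drug-naive adenocarcinoma cells in DMEM/10% FBS, incubated 72 h at 37 C with pin-transferred compounds across a concentration series. Viability by CellTiter-Glo luminescence; concentration-response curves fitted after normalization.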
# Starred values were filed as active, the others as inactive; i = inactive; ? = inconclusive; nt = not tested or not shown; [ ] = remark or other dose. Calls follow the shape of the dose curve; as a rule, active = well fitted curve in the direction sought with a large enough effect; inconclusive = small, poorly fitted or top-dose-only effect, or another doubt; inactive = no such curve, though single readings can be large; an effect the other way counts as inactive or inconclusive. Potency is read from the fitted curve at half-maximal effect.
SMILES,KB-V1 cytotox,MCF10A rerep,SW480 rereplic,HT1080-NT tox,HT1080 IDH1KD tx,KB-3-1 tox
c1csc(-c2nn3c(C4COc5ccccc5O4)nnc3s2)c1 (stereo unspecified),?,?,3.7µM*,-4%,11%,i
CN1C(=O)C(Cl)(Cl)C(=O)c2ccccc21,i,?,?,18µM*,?,i
CC(=O)c1cc2c(cc1NS(=O)(=O)c1ccccc1Br)OCO2,?,-3%,-2%,6%,-12%,i
N#Cc1ccc(OCC(O)CN2CCC(C(O)(c3ccccc3)c3ccccc3)CC2)cc1 (stereo unspecified),i,?,?,-8%,?,i
CCOc1ccc(NC(=O)CN(C)CC(=O)Nc2cc(Cl)ccc2C#N)cc1OCC,i,0%,0%,-3%,-8%,i
Cc1ccc(-n2c(Cc3cccn3C)nnc2SCC(=O)NC2CCCCC2)cc1,i,?,35%,-1%,2%,i
COC(=O)[C@@]12C[C@@H](CC(=O)NCc3ccc(C)o3)C(=O)N(CCc3ccc(OC)c(OC)c3)C1=CCC(C)(C)C2,18µM*,nt,nt,-22%,-16%,?
O=C1CCCCC1C1(O)C(=O)Nc2ccccc21 (stereo unspecified),i,nt,nt,3%,9%,i
CC(=O)Nc1cccc(C(=O)Nc2ccccc2N2CCOCC2)c1,15µM*,?,?,?,?,16µM*
O=Cc1nc(-c2ccccc2Cl)n2ccccc12,i,2%,-30%,8%,-1%,i
O=C(Nc1ccccc1)N(CCc1nc2ccccc2[nH]1)C1CCCC1,16µM*,7%,4%,-18%,1%,i
OC(COC(c1ccc(Cl)cc1)c1ccc(Cl)cc1)CN1CCc2ccccc2C1 (stereo unspecified),i,18µM*,?,21µM*,?,i
CCOC(=O)N1C(=O)[C@](CC)(c2ccccc2)N1C(=O)OCC,i,16µM*,?,13%,5%,i
COc1cccc(NC(=O)C2CCN(Cc3cnn(-c4ccccc4)c3-n3cccc3)CC2)c1,?,?,?,-13%,-9%,?
Cc1nnc(NC(=O)CSc2nnc(CC(=O)Nc3ccccc3Cl)n2C)s1,i,9%,1%,5%,6%,i
COc1cc(C(=O)Oc2cccc(/C=N/NC(=O)c3cccnc3)c2)cc(OC)c1OC,i,-7%,?,?,18µM*,i
O=c1cc(-c2ccccc2Cl)oc2c(NS(=O)(=O)c3cccs3)ccc(O)c12,i,0%,-1%,3%,3%,i
COc1ccc(C(CNC(=O)c2ccc(OCc3c(C)noc3C)cc2)N2CCCC2)cc1 (stereo unspecified),1.5µM*,8%,-5%,2%,2%,?
CN=c1sc2ccccc2n1CC(O)COCc1ccco1 (stereo unspecified),i,-2%,0%,-11%,-10%,i
COc1ccc(NC(=O)c2ccco2)cc1NC(=O)COc1cccc(C)c1C,i,nt,nt,nt,nt,i
COCCCNc1ccnc2c(Cl)cccc12,?,-3%,-7%,-5%,-11%,i
N=C1/C(=C/c2cccn2Cc2ccc(Cl)cc2)C(=O)N=C2SC=CN12,i,?,10%,16µM*,21µM*,i
Cc1cccnc1CCNCc1c(C(=O)N2C[C@@H](C)O[C@@H](C)C2)nc2ccc(Cl)cn12,?,5%,12%,-2%,-22%,i
Cc1ccc(S(=O)(=O)c2cc3c(=O)n4ccccc4nc3n(C)c2=N)cc1C,i,4.1µM*,-7%,2%,-1%,i
CCOc1ccc(OCCCC(=O)NNC(=O)c2ccncc2)cc1,i,-1%,1%,4%,10%,i
SMILES,KB-V1 cytotox,MCF10A rerep,SW480 rereplic,HT1080-NT tox,HT1080 IDH1KD tx,KB-3-1 tox
O=[N+]([O-])c1ccc(NC(=S)N/C(=N/CS(=O)(=O)c2ccccc2)c2ccccc2)cc1,?,0%,-2%,0%,-10%,i
Cc1[nH]c2ccccc2c1/C=N/Nc1nc(N2CCCCC2)nc(N2CCCCC2)n1,?,11%,-5%,-10%,0%,i
O=C(O)c1ccc(N/N=C/c2cn(Cc3ccccc3F)c3ccccc23)cc1,i,21µM*,?,?,?,?
Cc1ccc(-c2csc(C(O)(c3ccccc3)C(F)(F)F)n2)cc1C (stereo unspecified),i,nt,nt,26µM*,?,i
COc1ccccc1N1CCN(c2ccnc3cc(Cl)ccc23)CC1,?,2.6µM*,8.2µM*,3.7µM*,7.3µM*,6.5µM*
COc1ccc(NS(=O)(=O)c2cc(C(=O)O)ccc2C)cc1,i,3%,-6%,-26%,2%[9.24 µM],i
COc1ccc(-c2nc3ccccn3c2NC2CCCCC2)cc1SC1CCCCC1,i,12µM*,?,?,?,?
CCCn1nnnc1NCc1ccc(OC)cc1OC,i,4%,0%,-1%,2%,i
CC(C)Nc1ccc(C(CC(N)=O)NC(=O)Cc2ccc(Br)cc2)cc1[N+](=O)[O-] (stereo unspecified),i,-4%,-8%,-8%,-20%,i
Cc1ccc(C)c(N2CCN(C(=O)CCCOc3cc(=O)n(C)c4ccccc34)CC2)c1,8.2µM*,?,?,-51%,?,?
COc1ccc(CSCC(=O)NCCC(C)C)cc1,i,5%,-4%,3%,0%,i
CN1/C(=C\C(=O)CSc2nnc(N)s2)C(C)(C)c2ccccc21,i,?,-3%,0%,-23%,i
C=CCNC(=S)N/N=C/c1ccc(C)cc1C,?,?,0%,23µM*,16µM*,?
CCOC(=O)N1CCC(N(CCN(C)C)C(=S)Nc2ccccc2Cl)CC1,i,-5%,0%,-5%,1%,i
COc1ccccc1CNC(=O)C1CCC(CNc2c(N3CCOCC3)c(=O)c2=O)CC1 (stereo unspecified),i,-1%,-5%,11%,3%,i
COc1ccc(COCC(O)CN2CCN(S(=O)(=O)c3c(F)cccc3F)CC2)cc1OC (stereo unspecified),13µM*,10%,?,5%,0%,i
COc1ccccc1C1CCN(c2cc(O)ccc2[N+](=O)[O-])CC1,?,16µM*,-36%,?,?,i
COc1ccc(C(C#N)N2CCCCCC2)cc1OC (stereo unspecified),i,22%,-1%,13%,1%,i
